22 molecules from article PMC12136788 can be followed below.

Where a chain is given by its changes, count along the chain named. Over roughly 24,000 sequences, “enrichment r” has its median near 0.99; the highest 2% begin near 3.7. This excerpt belongs to a sample that is enriched for the highest values.

First the molecules themselves.
T1: UNK ZnF1-3 (human, UniProt Q9C0B0 31-174)
T1 sequence: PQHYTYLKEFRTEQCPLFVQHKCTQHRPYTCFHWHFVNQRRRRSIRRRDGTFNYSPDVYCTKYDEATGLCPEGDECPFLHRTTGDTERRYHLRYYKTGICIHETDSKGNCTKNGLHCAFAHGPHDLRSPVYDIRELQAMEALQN

B1: chr6:40197388:40197389:+_ENSMUSG00000057716_ENSMUST00000061740|mus_mus|mus_mus_mus_hu_False|68_78 (ssRNA)
RNA: GGGAGUUCUACAGUCCGACGAUCGAGACACUGGGGUGGAUUUAUUCCACCUCUGUUUGCUAGCCUCUAAGAUAGAUUGUUAUUUUGGGAUUCAUGGCCUUGAAUAUCAAGAGGGAAAGGAAGAGGAUGGAAAGAGUCAAGAGUCAACAGAGGAUUGAGCAUCA
B2: 52238803_52238923_934_CDS_ENSG00000023330_ENST00000469224|human|control|control (ssRNA)
RNA: GGGAGUUCUACAGUCCGACGAUCCCCACACACCCGUGGGUGGCGACUCAUUCCUAGGUAGUCAUUACUGCACCAGACUGACACUUGCUUUUUGGUGAUGAGGGAGUCUGAAUAGUCAUCUGCCAUGGGGAAGAUGUGUGCUCGCAACAGAGGAUUGAGCAUCA
B3: 14029136_14029256_1416_CDS_ENSG00000175595_ENST00000311895|human|control|control (ssRNA)
RNA: GGGAGUUCUACAGUCCGACGAUCUUUUUUCUUUUUGAGGGUUCUUUCUUUGGUAGAAGCCCGUUCUUUGUUUUGGGGGUCUUUAGGUCUUUUGUGAGAUUUCCUAAUUCUCUUUGAACUGUCUUCCUUCCUAAAUUUCAUCCACAACAGAGGAUUGAGCAUCA
B4: 80201405_80202562_482_3pUTR_ENSMUSG00000017421_ENSMUST00000017567|mouse|control|control (ssRNA)
RNA: GGGAGUUCUACAGUCCGACGAUCCUGUGGCUGAAAGGAAGUUGAGGCUGCAGAUUCAUCAUCAUCAUAUUCAUCAGAAUCAUCUUGUUGUUUCUUUUUCUGACUCUCUUGUGUUUUCUGUUCAAGAAGUCGCCGUCUUUCAUCCAACAGAGGAUUGAGCAUCA
B5: chr6:30692278:30692279:+_ENSG00000196230_ENST00000327892|hu_hu|FALSE|FALSE (ssRNA)
RNA: GGGAGUUCUACAGUCCGACGAUCCCAGAGUGGAAAGAGAGAGGAGACAUUCAACAAACAAGUAUUUAUUGAGCGCCUACUAUGUGCCAGGCACUGUUCUAGACCCCCCCCAGAAGAAAAAACAAAAAACAAGAUAGAGGCAGCCAACAGAGGAUUGAGCAUCA
B6: chr5:136386232:136386233:-_ENSMUSG00000051391_ENSMUST00000055808|mus_hu|FALSE|FALSE (ssRNA)
RNA: GGGAGUUCUACAGUCCGACGAUCAAGUACACAAUCGAUGGCUUGAUGUUACAUAUGGCUGUAAUGUAGAAAUACUGUAAACUGCAAUUUAGUGUUAAUACUGUCAACUAAUCAGAGACUUCGGAAAACUGGCAAGGCCUAAACCAACAGAGGAUUGAGCAUCA
B7: chr19:37063429:37063430:+_ENSMUSG00000040565_ENSMUST00000099494|mus_mus|FALSE|FALSE (ssRNA)
RNA: GGGAGUUCUACAGUCCGACGAUCCAUAGCAUCCCAAAGAUGUGGCAACUUCACUGCCAUUUCAGCACCAAAAUGCUUCACUAUAGUUGUUAAGGCAAAUUCAGCUCCUCUCCGCUGUACCAGGUAAGGCUUCUGACCCUCAUCCAACAGAGGAUUGAGCAUCA
B8: chr4:95690885:95690886:+_ENSMUSG00000028572_ENSMUST00000156910|mus_mus|mus_mus_mus_hu_False|1_8 (ssRNA)
RNA: GGGAGUUCUACAGUCCGACGAUCUUUAGAAAAUGUUAAAUACCAUGCUAAAAUAUUUUCAAAGGCUUAUUUUAUUUUACCAGAAGUCACAGGCAAGCAGACACUACAAGAAUAUAUGAAAAUGAAACAACAGUGUAAAAUGUACAACAGAGGAUUGAGCAUCA
B9: chr19:7991675:7991676:-_ENSG00000104980_ENST00000595831|hu_mus|FALSE|FALSE (ssRNA)
RNA: GGGAGUUCUACAGUCCGACGAUCAUGUACAGGAAGUAAGAGCACUGAUUUAAAAACAAAAACAAAACAAAACAAAAGGACCUAAAGUGGCUUGGAAGGCAAUGCCAGUGGACUACUUAGAACAGCAGGCCAGGCCUCACCCGACAACAGAGGAUUGAGCAUCA
B10: chr19:7991675:7991676:-_ENSG00000104980_ENST00000595831|hu_mus|motif|central (ssRNA)
RNA: B9 RNA with U82G, A83G
B11: chr14:79828021:79828022:+_ENSMUSG00000043881_ENSMUST00000061222|mus_mus|motif|central (ssRNA)
RNA: GGGAGUUCUACAGUCCGACGAUCAGGAUCAUAGCAGAGCAUGCGCUUACUGUUGACAGCGUAAAGAUAAUUCUGAACCACGGUUAGUUCAAAUGAAUAAAAGGAAUGUGGUACAGGAGCCACCAAUGCCCAUUGGUUCCUCUGCAACAGAGGAUUGAGCAUCA
B12: chr1:163112212:163112213:-_ENSG00000143248_ENST00000313961|hu_hu|hu_hu_hu_mus_False|1_18 (ssRNA)
RNA: GGGAGUUCUACAGUCCGACGAUCUUUUAUUAUCAGUAAGAGUGAGUUACAUACUAGGCAAAGUAUUGGAUACAAUAAUCAGGAAACAAACACUAUUGGUCCAGAAUUUAAAACUUUUGGGAUAAAUUGCUGGCACAGGAUUUACAACAGAGGAUUGAGCAUCA
B13: chr20:5919097:5919098:-_ENSG00000089195_ENST00000203001|hu_hu|FALSE|FALSE (ssRNA)
RNA: GGGAGUUCUACAGUCCGACGAUCGUUCUUAUUCUUGGGAUAUGAAAAAACAAGUAGUAAUGGCAUUUAAAGUUUAAUUACUAACUGUAUAAUGCCUGAGAACAAAAUUCAGAGCAAUUCUCAAAAGGGUUAAGAGUCAGACUCCAACAGAGGAUUGAGCAUCA
B14: chr3:49547525:49547526:-_ENSMUSG00000037892_ENSMUST00000035931|mus_mus|motif|central (ssRNA)
RNA: GGGAGUUCUACAGUCCGACGAUCGUUCAUAUGCUAAAAAUACAAGCAAAACUGUGAUAGCAUGCACAAGAGACAAAAGCGGAAGGUGAAUAAUUAUAGCCAAAAAAAGAGAGACAAUGCAGUCGAUACAAAUGUUCAAGUAUGCAACAGAGGAUUGAGCAUCA
B15: chr3:49547525:49547526:-_ENSMUSG00000037892_ENSMUST00000035931|mus_hu|motif|central (ssRNA)
RNA: GGGAGUUCUACAGUCCGACGAUCGUUCUUAUACUAAAAAUAAAAGCAAAAAUAUGAGAUCAUGCACUGGAGACAAAAGCGGAAAAUGAAUAGUUAUAACAAAGAAAGACAAUAUUCCAAAAGAUUAAAAUGUUCAAGUAUUGUCAACAGAGGAUUGAGCAUCA
B16: chr11:87794696:87794697:-_ENSMUSG00000020483_ENSMUST00000020775|mus_hu|motif|central (ssRNA)
RNA: GGGAGUUCUACAGUCCGACGAUCGCCUUUUAUUUUGUAUAGGGAAAGAAAGAGAAAAGGGAGAGGUGGGAGAGAUUUCCGGGUGCAAUACAACCAAAAAAUAUUUUUAAAGUCUUGAAAAAUAAACAUAAAGCAGCCUUCUUCCAACAGAGGAUUGAGCAUCA
B17: chr3:49547525:49547526:-_ENSMUSG00000037892_ENSMUST00000035931|mus_hu|FALSE|FALSE (ssRNA)
RNA: B15 RNA with G80U, G81A
B18: chr1:154935262:154935263:-_ENSG00000160691_ENST00000448116|hu_hu|motif|central (ssRNA)
RNA: GGGAGUUCUACAGUCCGACGAUCAUUUUGUGCUCAAGAAUAAGCAAUGGAAAAGAAAAUAGGAAAGUAAGUCUACAGCCCGGAAAUAUAUGCAUAUAAAACUUUAAAAGAAUGCAGUUCCAACUCUACAGAUGGUAUGUGGGGCAACAGAGGAUUGAGCAUCA
B19: chr9:90322654:90322655:+_ENSG00000196730_ENST00000408954|hu_hu|FALSE|FALSE (ssRNA)
RNA: GGGAGUUCUACAGUCCGACGAUCAAAGAAAAGCGUAUAAGAAAUACACAUUUUGGAUAAAUAUGCACUUUUCUUUUUUAAAGGACAAUCAAUAUAGUAGUUAAAAAAAAUGUCAUUGAAAAGUUAGGAAUUCCAGCAAAAUUACAACAGAGGAUUGAGCAUCA
B20: chr1:154935262:154935263:-_ENSG00000160691_ENST00000448116|hu_hu|FALSE|FALSE (ssRNA)
RNA: B18 RNA with G81U, G82A
B21: chr4:21667751:21667752:+_ENSMUSG00000028252_ENSMUST00000108240|mus_mus|motif|central (ssRNA)
RNA: GGGAGUUCUACAGUCCGACGAUCUUCUAGUAUAUGAUUCAUCCUGUAAGGAAAUUCCUUUGGAAAAGCAUAUGAAAAUCGGGUUUUUAAUACAGAAGUAGUAGCAGCAAUCAAUCUUGUAUUUGAGACAACACCAAAUUCCUCCAACAGAGGAUUGAGCAUCA
B22: chr5:145543945:145543946:-_ENSG00000133706_ENST00000545646|hu_hu|hu_hu_hu_mus_True|58_98 (ssRNA)
RNA: GGGAGUUCUACAGUCCGACGAUCCUGAACGGCCAGUGGCGGGAAAUAAUCAAGCCAGUGCUCUGCUUCAGAAAACUUUACUAUCUCGUCAUCAGAGAGCCCAAGGGAUUUCAUAAUGUCCCACUGGUACUUAGAAGAUCCUGCCAACAGAGGAUUGAGCAUCA

This experiment has as its target T1, UNK ZnF1-3. Nature of the experiment: nsRBNS (natural sequence RNA bind-n-seq); RBNS binding buffer (assumed for nsRBNS): 25 mM Tris pH 7.5, 150 mM KCl, 3 mM MgCl2, 0.01% Triton X-100, 500 ug/ml BSA, 20 U/ml SUPERase-In, 4 C; UNK is unkempt and MSI1 is Musashi-1; names of the RNAs are library labels; protein concentration not given here; high values mean tight binding.
With B1, the binding signal worked out at 1.33 enrichment R. With B2, the binding signal was 1.04 enrichment R. Turning to B3, the binding signal amounted to 0.174 enrichment R.

B4 came in with a binding signal of 0.524 enrichment R. For the molecule B5, the binding signal was 2.28 enrichment R. With B6, the binding signal worked out at 1.26 enrichment R. Molecule B7 showed a binding signal of 0.992 enrichment R. Consider B8, for which the binding signal turned out to be 1.97 enrichment R. B9 displayed a binding signal of 5.35 enrichment R.

Regarding B10, the binding signal turned out to be 5.15 enrichment R. As for B11, the binding signal is 1.02 enrichment R.

In turn, B12 returned a binding signal of 1.27 enrichment R.

In turn, B13 had a binding signal of 0.585 enrichment R.

In turn, B14 returned a binding signal of 1.91 enrichment R. B15 registered a binding signal of 3.95 enrichment R. B16 came in with a binding signal of 3.42 enrichment R. With B17, the binding signal was 4.56 enrichment R. As for B18, the binding signal stood at 3.69 enrichment R. Molecule B19 gave a binding signal of 8.3 enrichment R. Take B20: the binding signal was 3.55 enrichment R. B21 returned a binding signal of 0.985 enrichment R.

B22 returned a binding signal of 1.23 enrichment R.
